Most compounds without a hit are left out; they make up all but 3.6% or so of the library.
LMP1 NFkB inh: EBV LMP1-driven NF-kappaB luciferase reporter inhibitors, primary screen, cell-based, luminescence, single point; LMP1-induced NF-kappaB luciferase reporter cells; inhibition, % at 12.5 µM; 0.69% of 350,000 active; AID 504558, 2011; in the data active means inhibition above about 41%;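 further: 0% = neutral control wells and 100% = reference inhibitor control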
HSF-1 act: HSF-1 activators, primary screen, NIH3T3-HGL cells, MG132 stress, luminescence, single point; NIH3T3-HGL HSF-1 luciferase reporter, 8 h; 100% = twice DMSO control signal; activation, % at 9 µM; 1.7% of 300,000 active; AID 504408, 2011;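 active means mean replicate activation of at least 50% with a set share of replicates each reaching 50%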;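 further: 0% = median of the neutral control wells and 100% = twice that signal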
HSF1 inh: HSF1 inhibitors in luciferase reporter cells, primary screen, cell-based, NIH3T3, luminescence | NIH3T3-HGL HSE-luciferase, MG132-induced, luminescence 8 h; hits give low values | activity change, negative = inhibition, % at 7.5 µM (by protocol) | 0.77% of 300,000 active;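 active means more than half of replicate wells show activity change below -50%, luminescence cut by over half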;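 further: luciferase reports HSF-1 transcriptional activity via heat shock element; 0% = median of DMSO wells and -100% = zero luminescence signal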
LGR2 antag: inhibitors of bursicon-induced LGR2 CRE-luciferase signal, primary screen, cell-based, HEK293, CRE-luciferase reporter, bursicon stimulation | bursicon-stimulated, 4 h | Drosophila bursicon receptor LGR2 (rickets) | inhibition, % at 9.99 µM | 0.35% of 380,000 active;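 active means drop in luminescence signal, shown as inhibition above about 50% in the replicate tests, limit read from the data, passing the limit was not always enough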;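 further: agonist challenge used bursicon conditioned medium at about half maximal strength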
TROY signal inh: inhibitors of TROY-driven NF-kB signaling, primary screen, Q293 LMP1-TROYcd cells, NF-kB luciferase, uHTS; Q293 LMP1-TROYcd NF-kB luciferase reporter, 4 h; inhibition, % at 10 µM; 0.98% of 360,000 active;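 active means compounds whose plate-normalised and pattern-corrected inhibition of the luciferase reporter signal at the single screening dose is 50% or more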
TWEAK Fn14 block: inhibitors of TWEAK-Fn14 signaling, primary screen, luciferase reporter cells, uHTS. TWEAK-stimulated Fn14 reporter cells, luciferase luminescence, 8 h. inhibition, % at 10 µM. 2% of 360,000 active. AID 1159606, 2016; in the data active means inhibition above about 50%
Numbers without * were called inactive.

Results for Cc1cc(C)cc(NC(=O)CN2C(=O)NC(C)(c3ccccc3)C2=O)c1 (stereo unspecified) ?
LMP1 NFkB inh: -4; HSF-1 act: 86*; HSF1 inh: 39; LGR2 antag: 12; TROY signal inh: 7; TWEAK Fn14 block: 6

What do the screens show for `COc1ccc2c(C)cc(=O)oc2c1`?
LMP1 NFkB inh: 7; LGR2 antag: -7; TROY signal inh: 0; TWEAK Fn14 block: -2

What do the screens show for `Cc1ccccc1NC(=O)c1ccc2c(c1)OCCO2`?
LMP1 NFkB inh: 14; HSF-1 act: -73; HSF1 inh: -65*; TROY signal inh: -61; TWEAK Fn14 block: -24

How did CO[C@H]1CN(C)C(=O)c2ccc(NS(C)(=O)=O)cc2OC[C@H](C)N(Cc2ccccn2)C[C@@H]1C do in these assays?
LGR2 antag: -9

What do the screens show for `Cc1noc(C)c1NC(=O)N(C)C[C@@H]1Oc2ccc(NC(=O)C3CCCCC3)cc2C(=O)N([C@H](C)CO)C[C@@H]1C`?
LGR2 antag: 1

How did C[C@H]1CN([C@@H](C)CO)C(=O)c2cc(NC(=O)NC3CCCCC3)ccc2O[C@@H]1CN(C)Cc1ccc(C(F)(F)F)cc1 do in these assays?
LGR2 antag: 8

What do the screens show for `CC(C)(C)c1csc(NC(=O)c2cccs2)n1`?
LMP1 NFkB inh: -21; HSF-1 act: 55*; HSF1 inh: 27; TROY signal inh: -55; TWEAK Fn14 block: 14

Results for CCOc1cc(/C=N/Nc2cc(C)nc(-n3nc(C)cc3C)n2)ccc1O ?
LMP1 NFkB inh: 70*; HSF-1 act: 1; HSF1 inh: -2; LGR2 antag: 5; TROY signal inh: 2; TWEAK Fn14 block: -8

How did CC(=O)NC(CCS(C)(=O)=O)C(=O)Nc1ccc(Cl)c(Cl)c1 (stereo unspecified) do in these assays?
LMP1 NFkB inh: 55*; HSF-1 act: -42; HSF1 inh: -27; LGR2 antag: 6; TROY signal inh: 17; TWEAK Fn14 block: 7

How did COc1cc(NC(=O)c2cccs2)c(C(=O)OCC(=O)c2cc(C)n(-c3ccccc3)c2C)cc1OC do in these assays?
LMP1 NFkB inh: 59*; HSF-1 act: -6; HSF1 inh: -4; LGR2 antag: 60*; TROY signal inh: -32; TWEAK Fn14 block: 15

What do the screens show for `c1cc2c(cc1C1CCCN1)OCCCO2` (stereo unspecified)?
LMP1 NFkB inh: -6; HSF-1 act: -77; HSF1 inh: -71*; TROY signal inh: 5; TWEAK Fn14 block: -21

How did c1ccc(Nc2ccnc(Nc3ccccc3)n2)cc1 do in these assays?
LMP1 NFkB inh: -23; HSF-1 act: 46; HSF1 inh: 12; LGR2 antag: -33; TROY signal inh: 20; TWEAK Fn14 block: 55*

Results for COc1ccc(C(=O)NCCOc2ccccc2Cl)c(OC)c1OC ?
LMP1 NFkB inh: -18; HSF-1 act: 54*; HSF1 inh: 56; LGR2 antag: -59; TROY signal inh: -37; TWEAK Fn14 block: -16

Results for CCCCCNC(=O)Cn1c(=O)c2c(ncn2CC(C)C)n(Cc2ccccc2)c1=O ?
LMP1 NFkB inh: -1; HSF-1 act: 1; HSF1 inh: -2; LGR2 antag: 1; TROY signal inh: 2; TWEAK Fn14 block: 50*

How did COc1ccc(C(C(=O)NC2CCCCC2)N(C(=O)CCl)c2cccc(Cl)c2)cc1 (stereo unspecified) do in these assays?
LMP1 NFkB inh: -1; HSF-1 act: -90; HSF1 inh: -90*; TROY signal inh: -37; TWEAK Fn14 block: 58*

Results for C/C(N)=C(/C#N)C(=O)COC(=O)c1cc(C)n(-c2ccc(F)cc2)c1C ?
LMP1 NFkB inh: -29; HSF-1 act: 84*; HSF1 inh: 52; TROY signal inh: -61; TWEAK Fn14 block: -81

How did Cc1ccc(-c2cc(C(=O)NCc3cnn(C)c3C)c3cc(Br)ccc3n2)cc1 do in these assays?
LMP1 NFkB inh: -31; HSF-1 act: -5; HSF1 inh: 0; TROY signal inh: -33; TWEAK Fn14 block: 4

Source: PubChem BioAssay (several laboratories)
